Shown are actives, neighbours in structure and some others; about 4.3% of the full set was active somewhere.
GLP-1R agonist – GLP-1 receptor (human) agonism; P43220; HEK293 GLP-1R CRE-luciferase, luminescence, 4-6 h; cells express a hypersensitive GLP-1R form; Potency, µM (doses to about 45.6 µM), most hits filed as activators; 0.007% of 380,000 active; AID 624172
Target sequence (P43220 whole entry, looked up): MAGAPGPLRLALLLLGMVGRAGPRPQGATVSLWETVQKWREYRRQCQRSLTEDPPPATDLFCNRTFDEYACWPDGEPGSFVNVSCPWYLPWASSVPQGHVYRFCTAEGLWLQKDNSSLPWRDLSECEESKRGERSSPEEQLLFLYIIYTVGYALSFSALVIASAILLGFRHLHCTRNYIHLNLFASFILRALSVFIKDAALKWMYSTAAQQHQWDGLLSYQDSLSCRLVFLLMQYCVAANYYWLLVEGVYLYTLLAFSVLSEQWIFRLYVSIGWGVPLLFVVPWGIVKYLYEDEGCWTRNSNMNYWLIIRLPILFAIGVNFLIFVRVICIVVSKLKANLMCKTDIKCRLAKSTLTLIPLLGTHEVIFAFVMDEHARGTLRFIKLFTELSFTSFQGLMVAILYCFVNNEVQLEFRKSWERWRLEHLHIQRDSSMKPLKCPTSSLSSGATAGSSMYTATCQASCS
D3 antag – blocks the human D3 dopamine receptor. P35462. D3R cells, DiscoveRx beta-arrestin luminescence, antagonist mode; hits give low values. max response, negative = inhibition, %. 2.5% of 360,000 active. AID 652054; in the data active means max response below about -50%; inconclusive means no clear call, values can overlap the other calls
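Cells plated overnight at 1500 cells/well, then exposed to library compounds with dopamine controls for 90 minutes at 37 degrees C. DiscoveRx reagent added for 30–60 minutes at room temperature; luminescence read, quantitative HTS format.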
D3 ag – agonists of human D3 dopamine receptor; 0.58% of 410,000 active; P35462; max activation, %; AID 652048; D3R DiscoveRx beta-arrestin cells, luminescence, 90 min; in the data active means max activation above about 30%
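Agonist mode: compounds and dopamine controls were applied to plated cells for 90 min at 37 degrees C after an overnight attachment at 1500 cells/well. Luminescent read-out followed 30 - 60 minutes at room temperature with DiscoveRx detection reagent.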
GLP-1R inv ag – acts as inverse agonist at human GLP-1 receptor | P43220 | HEK293 GLP-1R CRE-luciferase, luminescence, 24 h; GLP-1R form is constitutively active | Potency, µM (series often up to 38.3 µM), hits mostly inhibitors | 1.6% of 410,000 active; further: nearly all actives have a fitted effect of over 55% in size
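GLP-1R inverse agonism mode: basal reporter luminescence in engineered HEK293 cells measured after one day of compound exposure at 37 deg C, with a 12 min room-temperature detection step.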
Each line names hits and unclear results; the compound was inactive in the other large screens. Unless noted, the call rests on the fitted dose curve; in most records, active means well fitted curve in the direction sought with a large enough effect; inconclusive means small, poorly fitted or top-dose-only effect, or another doubt; inactive means no such curve, though single readings can be large; an effect the other way counts as inactive or inconclusive.

O=C(Nc1cccc(C(F)(F)F)c1)C1CCCN(S(=O)(=O)c2cccc3nsnc23)C1 (stereo not given)	none (no result: D3 antag)
O=c1cc(-c2cccc(F)c2)oc2ccccc12	none
COCCNC(=O)C1(C)CCN(Cc2csc(-c3ccc(Cl)cc3)n2)C1 (stereo not given)	D3 antag -103
COc1ccc(-c2onc(C)c2C)cc1S(=O)(=O)NCC1CCN(Cc2cc(C)ccc2C)CC1	none (no result: GLP-1R agonist, D3 antag)
CCn1c(CN2CCC(C)CC2)nc2cc(S(=O)(=O)N3CCCCC3)ccc21	D3 antag -83.1, GLP-1R inv ag inconclusive
O=C(O)CC/C(=C\c1ccc(N2CCCC2)c([N+](=O)[O-])c1)c1nc2ccccc2s1	none
O=C(/C=C/c1cccc([N+](=O)[O-])c1)N1CCN(c2ccccn2)CC1	none
CCOc1ccc(C(=O)NCC(=O)Nc2ccncc2)cc1OCC	none
OC(COc1ccccc1)CN1CCN(C(c2ccccc2)c2ccccc2)CC1 (stereo not given)	D3 antag -95, GLP-1R inv ag inconclusive
Cc1ccc(C(=O)NCCN2CCOCC2)cc1Cl	D3 antag inconclusive
CN1C[C@H]2c3ccccc3Oc3ccc(Cl)cc3[C@@H]2C1	none (no result: D3 antag, GLP-1R inv ag)
CC(C)(C)NC(=O)c1ccc2nc(CCc3ccccc3)oc2c1	none (no result: GLP-1R agonist, D3 antag)
CC(=O)O[C@H]1C[C@@H]2CC[C@@H]3[C@H](CC[C@]4(C)[C@H](OC(C)=O)[C@@H](N5CC[N+](C)(C)CC5)C[C@@H]34)[C@@]2(C)C[C@@H]1N1CC[N+](C)(C)CC1	none (no result: D3 antag, D3 ag, GLP-1R inv ag)
CCOC(=O)c1[nH]c(C)c(CCC(=O)NCc2ccccc2)c1C	none (no result: GLP-1R agonist, D3 antag)
CCCN(C(=O)Cc1coc2cc(OC)ccc12)C1CCS(=O)(=O)C1 (stereo not given)	D3 antag -52
CCN(CC)c1ccc(NC(=O)CN2CCN(CC(=O)Nc3ccc(F)cc3)CC2)cc1	GLP-1R inv ag 12.6µM
COC(=O)c1[nH]c2cc(OC)ccc2c1NC(=O)CCN1CCN(c2cccc(C)c2C)CC1	D3 antag -80, GLP-1R inv ag inconclusive
CCCCN(C=O)c1c(CC)nc2c(OCCOc3ccc(F)cc3)cccn12	GLP-1R inv ag inconclusive
CCCCCCCCCCCCCCCC[n+]1ccc(/C=N/O)cc1	GLP-1R inv ag 8.91µM
Cc1ccc2[nH]c3c(c2c1)CCCC3NCCO (stereo not given)	GLP-1R inv ag 10µM
CCS(=O)(=O)c1ncc(Cl)c(C(=O)Nc2ccc(S(=O)(=O)N3CCC(C)CC3)cc2)n1	D3 antag -61.1, GLP-1R inv ag inconclusive
CCO[C@@H]1OC(C(=O)O)=C[C@H](C2CC2)[C@H]1CCCO	none
Cc1cc(C)c2nc(C)cc(N/N=C/c3ccc(O)cc3)c2c1	D3 antag inconclusive, GLP-1R inv ag inconclusive
Nc1cc(C(=O)O)c(N)c2c1C(=O)c1ccccc1C2=O	D3 antag -55, GLP-1R inv ag inconclusive
Cc1ccc(C(=O)C2CCN(CC(=O)NCc3ccc(F)cc3)CC2)cc1	D3 antag -93.1, GLP-1R inv ag inconclusive
COC(=O)N/N=C/c1cn(Cc2ccc(F)cc2)c2ccccc12	GLP-1R inv ag 7.94µM
c1ccc(-n2cc(CNCCc3cscn3)c(-c3ccc4c(c3)OCO4)n2)cc1	D3 antag -62, GLP-1R inv ag inconclusive
COc1ccc(N2CCN(S(=O)(=O)c3ccc(-c4cc(C(F)(F)F)on4)s3)CC2)cc1	none (no result: GLP-1R agonist, D3 antag)
CCC(C)(C)OC(=O)N[C@@H](Cc1c[nH]c2ccccc12)C(=O)N[C@@H](CCSC)C(=O)N[C@@H](CC(=O)O)C(=O)N[C@@H](Cc1ccccc1)C(N)=O	none (no result: D3 antag, GLP-1R inv ag)
CCOC(=O)C1=CCC(c2ccccc2C)N(S(=O)(=O)c2ccc(C)cc2)C1 (stereo not given)	D3 antag -50.3, GLP-1R inv ag inconclusive
O=C1c2oc3ccccc3c(=O)c2C(c2cccc(O)c2)N1c1nncs1 (stereo not given)	GLP-1R inv ag inconclusive (no result: GLP-1R agonist, D3 antag)
O=C(NC1CC1)c1cc(F)c(F)cc1Cl	none
COC(=O)c1[nH]c2ccccc2c1NC(=O)CCN1CCSCC1	D3 antag -57
Cc1ccc(Cl)cc1N(C)C(=O)c1noc2c1CCCCC2	none (no result: GLP-1R agonist, D3 antag)
O=C1C=C(Nc2ccc(O)cc2)C(=O)c2ccccc21	none
COc1ccc2cc(CN(CCCN3CCOCC3)Cc3nnnn3C3CCCCC3)c(=O)[nH]c2c1	D3 antag -50
O=Cc1cc2ccccc2nc1SCc1ccc(Cl)cc1	D3 antag inconclusive
C=CCc1ccccc1OCC(O)CN1CCOCC1 (stereo not given)	none
Cc1ccc(-c2nc(N/N=C/c3ccccc3[N+](=O)[O-])c3ccccc3n2)cc1	D3 ag 45
COc1ccc(N2CC(NC(=O)c3ccc4c(c3)OCO4)CC2=O)cc1 (stereo not given)	none (no result: GLP-1R agonist, D3 antag)
CCOc1cccc2c1OC1(C)CC2NC(=O)N1c1cccc(F)c1 (stereo not given)	D3 antag -51
CCC(c1nnnn1-c1c(C)cccc1C)N1CCN(CC)CC1 (stereo not given)	none
COc1ccc(Nc2ncnc3c2cnn3-c2ccc(C)cc2)cc1Cl	none (no result: GLP-1R agonist, D3 antag)
CC(C)N(CCNCC(O)COc1ccc(C(C)(C)c2ccccc2)cc1)C(C)C (stereo not given)	GLP-1R inv ag 3.98µM
Cc1ccc(NS(=O)(=O)c2ccc(-c3cnc(C4CC4)o3)cc2)cc1N(C)C	GLP-1R inv ag inconclusive (no result: GLP-1R agonist, D3 antag)
O=C(NCc1ccc2c(c1)CCN2C(=O)c1ccccc1)c1cc2ccccc2[nH]1	none (no result: GLP-1R agonist, D3 antag)
C[C@]12C=CC(=O)C=C1[C@@H](F)C[C@@H]1[C@@H]2[C@@H](O)C[C@@]2(C)[C@H]1CC[C@]2(O)C(=O)CO	none (no result: D3 antag, GLP-1R inv ag)
Cn1nnc2c[n+](CC(=O)c3ccc4ccccc4c3)cc(Br)c21	D3 antag -53, GLP-1R inv ag inconclusive
CC(=O)OCCCNc1cc(Sc2ccc(C)cc2)c2nonc2c1[N+](=O)[O-]	D3 antag -73
O=C(c1ccc2ccccc2c1)N1CCN(Cc2ccccc2)CC1	D3 antag -86, GLP-1R inv ag inconclusive
CC(C)(C)C1CCC(OCC(O)CN2CCN(c3ccccc3)CC2)CC1 (stereo not given)	D3 ag 59, GLP-1R inv ag inconclusive
Cc1ccccc1NC(=S)NC(=O)c1cc(-c2ccccc2)nc2ccccc12	GLP-1R inv ag 7.9µM
CCN(CC)CCSC(=O)C(c1ccccc1)c1ccccc1	none (no result: D3 antag, GLP-1R inv ag)
O=C(C1CCN(Cc2ccccc2)CC1)N1CCN(C/C=C/c2ccccc2)CC1	D3 antag -54.2, GLP-1R inv ag inconclusive
O=C(Nc1ccc(Br)cc1F)c1cc(S(=O)(=O)NC2CCCC2)ccc1F	GLP-1R inv ag inconclusive (no result: GLP-1R agonist, D3 antag)
O=C(NCCc1ccccc1)c1oc2ccccc2c1COc1ccccc1	GLP-1R inv ag 3.2µM
CC(C(=O)N1CCCC1)N1CCN(S(=O)(=O)c2ccc(OC(F)(F)F)cc2)CC1 (stereo not given)	none
Fc1ccc(NC(=S)NC2CCN(Cc3ccccc3)CC2)cc1	D3 antag -55, GLP-1R inv ag inconclusive

Compound activity from PubChem BioAssay.
